These results are taken from PubChem BioAssay.

Test [1] can be described thus: compound effects on lung adenocarcinoma cell viability – A549, calcein-AM fluorescence, 48 h, basal, profiling panel (AID 1162). Also: test concentration not given here. The settings on record: higher = more signal.
Test [2] can be described thus: compound effects on differentiated 3T3-L1 adipocyte viability – cell-based, 3T3-L1 adipocytes, calcein-AM fluorescence, 48 h, basal, profiling panel (AID 1163). Also: test concentration not given here. The settings on record: 3T3-L1 adipocytes viability, higher = more signal.
Test [3] is described as follows: compound effects on hepatocellular carcinoma cell viability – HepG2, calcein-AM fluorescence, 48 h, basal, profiling panel (AID 1164). Also: test concentration not given here. The settings on record: higher = more signal.
Test [4] is described as follows: compound effects on multiple myeloma cell viability – MM1S, calcein-AM fluorescence, 48 h, basal, profiling panel (AID 1165).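 Also: viability of MM1S multiple myeloma cells under basal unstimulated conditions; test concentration not given here.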 The settings on record: higher = more signal.
The nature of test [5]: calcein-AM signal in unstimulated myeloma cells – cell-based, calcein-AM fluorescence, 48 h, PK04 Diversity Set, profiling panel (AID 1166).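 Also: cells grown under basal conditions without added stimulus; test concentration not given here.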 The conditions noted are these: RPMI8226 myeloma viability, higher = more signal.
The nature of test [6]: JC-1 mitochondrial signal, unstimulated HepG2 cells – cell-based, JC-1 fluorescence, 24 h, 100 nL compound, profiling panel (AID 1167). Also: test concentration not given here. The conditions noted are these: HepG2 mitochondrial potential, higher = more signal.
A short description of test [7]: JC-1 mitochondrial signal, unstimulated adipocytes – cell-based, JC-1 fluorescence, 3T3-L1 adipocytes, 24 h, 100 nL compound, profiling panel (AID 1168). Also: test concentration not given here. The conditions noted are these: JC-1 mitochondrial fluorescence, higher = more signal, called active from +8 up or from −8 down.
Test [8] in a line: JC-1 mitochondrial signal, unstimulated myeloma cells – cell-based, JC-1 fluorescence, RPMI8226, 24 h, 100 nL compound, profiling panel (AID 1169). Also: test concentration not given here. The conditions noted are these: JC-1 mitochondrial potential fluorescence, higher = more signal.
The nature of test [9]: JC-1 mitochondrial signal, unstimulated MM1S myeloma – cell-based, JC-1 fluorescence, 24 h, 100 nL compound, profiling panel (AID 1170). Also: test concentration not given here. The conditions noted are these: MM1S mitochondrial potential, higher = more signal.
A short description of test [10]: resazurin metabolic signal in A549 cells – cell-based, resazurin fluorescence, 24 h, PK04 Diversity Set, profiling panel (AID 1171). Also: test concentration not given here. The settings on record: A549 viability, higher = more signal, called active from +8 up or from −8 down. Background: Alamar Blue is a resazurin reagent that responds to reducing activity.
Test [11] is described as follows: resazurin metabolic signal in HepG2 cells – cell-based, resazurin fluorescence, 24 h, PK04 Diversity Set, profiling panel (AID 1172). Also: test concentration not given here. The settings on record: HepG2 viability, higher = more signal.
A short description of test [12]: budding yeast growth changes without added modifier – OD600, strain BY4716, 24 h, basal condition, primary screen (AID 1173). The conditions noted are these: S. cerevisiae BY4716 growth, OD600, 24 h; higher = more signal, called active from +8 up or from −8 down.
Test [13] in a line: viability profiling in MM1S myeloma cells – cell-based, resazurin fluorescence, basal, 24 h, PK04 Diversity Set, profiling panel (AID 1174). Also: test concentration not given here. The conditions noted are these: higher = more signal, called active from +8 up or from −8 down.
Test [14] deals with Dihydroorotate dehydrogenase (quinone), mitochondrial (Plasmodium falciparum (isolate 3D7)) (UniProt Q08210). Nature of the test: inhibition of P. falciparum DHODH – biochemical, C-terminal His tag, absorbance 600 nm, primary screen (AID 1175).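 Also: recombinant parasite enzyme with a five histidine tag at its C terminus; test concentration not given here.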 The conditions noted are these: PfDHODH enzyme, DCIP absorbance 600 nm; higher = more signal, called active from +8 up or from −8 down.
Dihydroorotate dehydrogenase (quinone), mitochondrial (Plasmodium falciparum (isolate 3D7)), sequence (Q08210 whole entry, looked up): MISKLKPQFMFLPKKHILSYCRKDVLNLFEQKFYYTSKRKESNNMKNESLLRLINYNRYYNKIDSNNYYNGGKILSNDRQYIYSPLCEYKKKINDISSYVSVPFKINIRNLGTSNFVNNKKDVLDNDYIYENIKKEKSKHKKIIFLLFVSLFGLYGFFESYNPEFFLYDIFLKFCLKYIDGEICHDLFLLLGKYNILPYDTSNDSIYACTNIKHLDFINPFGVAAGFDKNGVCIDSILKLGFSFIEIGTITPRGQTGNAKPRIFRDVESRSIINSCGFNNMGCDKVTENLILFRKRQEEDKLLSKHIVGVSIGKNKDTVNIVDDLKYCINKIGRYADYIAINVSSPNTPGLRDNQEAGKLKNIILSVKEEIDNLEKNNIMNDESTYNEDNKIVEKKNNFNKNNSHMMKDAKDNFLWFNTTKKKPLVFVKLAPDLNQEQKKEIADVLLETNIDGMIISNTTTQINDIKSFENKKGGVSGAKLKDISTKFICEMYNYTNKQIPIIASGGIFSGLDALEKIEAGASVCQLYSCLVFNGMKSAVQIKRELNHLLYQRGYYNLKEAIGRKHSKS

Test [15] is described as follows: inhibition of PAO1 biofilm formation – strain PAO1, LB-PBS medium, absorbance 600 nm, primary screen (AID 1176). Also: test concentration not given here. The settings on record: P. aeruginosa PAO1 growth/biofilm, A600, 12 h; higher = more signal.
The nature of test [16]: growth modulation of vineyard yeast isolate – strain RM11-1a, OD600, basal, 24 h, primary screen (AID 1177).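 Also: cultures grown under basal conditions with no added stressor; test concentration not given here.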 The settings on record: S. cerevisiae RM11-1a growth, OD600, 24 h; higher = more signal, called active from +8 up or from −8 down.
The nature of test [17]: growth of efflux-deficient E. coli DRC39 – strain DRC39, OD650, 24 h, E. coli filamentation inducers, primary screen (AID 1178).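 Also: growth measured as culture turbidity by optical density at 650 nm; test concentration not given here.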 The settings on record: E. coli DRC39 acrAB, higher = more signal, called active from +8 up or from −8 down.
Test [18] can be described thus: growth of efflux-deficient E. coli DRC39 – strain DRC39, OD650, 48 h, E. coli filamentation inducers, primary screen (AID 1179).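 Also: screen aims at cell division blockers that make cells filament.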 The settings on record: E. coli DRC39 delta-acrAB growth, higher = more signal, called active from +8 up or from −8 down.
Test [19] can be described thus: viability profiling in RPMI8226 myeloma cells – cell-based, resazurin fluorescence, basal, 24 h, PK04 Diversity Set, profiling panel (AID 1180).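 Also: RPMI8826 multiple myeloma cell line at 5000 cells per well; test concentration not given here.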 The settings on record: higher = more signal.
Test [20] has as its target E3 ubiquitin-protein ligase XIAP (Homo sapiens) (UniProt P98170). The test is described as follows: small molecules binding XIAP protein – biophysical, small-molecule microarray, fluorescence 635 nm, primary screen (AID 1181).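 Also: score merges 667 nm emission and signal to noise over triplicate slides.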 The conditions noted are these: higher = more signal.

Activity calls are given as the source filed them. Unless noted, no rule for the calls is given here.

E3 ubiquitin-protein ligase XIAP (Homo sapiens), sequence (P98170 whole entry, looked up): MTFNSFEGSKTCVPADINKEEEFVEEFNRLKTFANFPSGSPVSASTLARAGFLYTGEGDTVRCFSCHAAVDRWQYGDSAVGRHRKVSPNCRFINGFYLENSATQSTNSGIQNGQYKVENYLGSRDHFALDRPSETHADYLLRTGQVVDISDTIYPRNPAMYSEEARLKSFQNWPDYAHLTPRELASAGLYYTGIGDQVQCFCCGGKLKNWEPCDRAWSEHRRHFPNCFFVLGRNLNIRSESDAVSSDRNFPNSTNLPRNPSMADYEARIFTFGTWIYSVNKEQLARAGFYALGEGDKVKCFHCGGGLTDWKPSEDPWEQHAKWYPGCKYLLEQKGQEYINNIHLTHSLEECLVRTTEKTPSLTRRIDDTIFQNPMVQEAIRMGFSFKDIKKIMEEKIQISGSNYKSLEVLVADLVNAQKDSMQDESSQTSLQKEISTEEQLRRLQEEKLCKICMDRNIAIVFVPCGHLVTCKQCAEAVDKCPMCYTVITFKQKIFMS

Turning to `O=C(OCCF)C1=CCC(c2cccc(Cl)c2)O1` (stereo not given), the z-score in test [1] is 0.558; in test [2] it was -0.0426; in test [3], 0.303; in [4] it was 1.17; in test [5] it was 0.669; in test [6] it was 0.89. The z-score in [7] is 1.15 (inactive); in test [8], -1.07; in [9], -0.157; in [10], -0.61 (inactive); in test [11], -0.185; in test [12], -2.59 (inactive). In addition, the z-score in test [13] is 0.0509 (inactive); in test [15] it was -0.212 (inactive); in test [16], -1.56 (inactive); in [17] it was -0.18 (inactive); in test [18] it was 0.443 (inactive); in test [19] it was 0.122. The figures for the composite z-score in [14] and in test [20] were -1.71 (inactive) and 0.0176, respectively.

Turning to `CC(C)C(O)C1C=CC2C(=O)N(c3ccccc3)C(=O)C2N1Nc1ccc(C#N)cc1` (stereo not given), the z-score in test [1] is -0.777; in [2] it was -0.289; in [3] it was -0.114; in test [4], -0.0628; in [5], -1.15; in test [6], -0.421. Besides, the z-score is -1.47 (inactive) in [7]; -0.775 in [8]; -0.44 in [9]; -0.796 (inactive) in test [10]; -1.45 in [11]; -2.14 (inactive) in test [12]. Moreover, the z-score in test [13] was -1.66 (inactive); in test [15], 1.11 (inactive); in test [16] it was -0.0111 (inactive); in test [17], -0.718 (inactive); in [18], 0.0323 (inactive); in test [19], -0.47. Further, the results for the composite z-score in test [14] and in [20] were -1.02 (inactive) and 0.0073, respectively.

`CCOC(=O)C1=CCC(c2ccc([N+](=O)[O-])cc2)N(S(=O)(=O)c2ccc(C)cc2)C1` (stereo not given): the z-score in test [1] is -0.561; in test [2], -1.29; in test [3] it was 0.0862; in [4] it was -0.0901; in test [5], -1.17; in [6], 2.63. The z-score in test [7] was -0.769 (inactive); in test [8], 0.877; in test [9] it was -2.12; in [10], 0.395 (inactive); in test [11] it was 0.291; in [12], 2.15 (inactive). The z-score was -1.1 (inactive) in [13]; -0.116 (inactive) in test [15]; 2.42 (inactive) in test [16]; -0.627 (inactive) in test [17]; -0.418 (inactive) in [18]; -1.5 in test [19]. Moreover, the composite z-score in [14] is 0.774 (inactive); in test [20], -0.0513.

As to `CCCCC=C[C@@H](NC(=O)c1ccc(C(=O)OC)cc1)c1ccccc1`, the z-score in test [1] is -1.19; in [2], -0.87; in test [3], -0.721; in test [4], -2.31; in test [5], -2.6; in [6], -1.33. Also, the z-score is -0.346 (inactive) in test [7]; -0.862 in test [8]; -1.38 in test [9]; 3.37 (inactive) in [10]; 2.26 in test [11]; 0.399 (inactive) in test [12]. Moreover, the z-score in test [13] was 1.13 (inactive); in [15], -0.567 (inactive); in test [16] it was 1.18 (inactive); in [17], -0.0227 (inactive); in test [18] it was 0.623 (inactive); in test [19] it was 3.78. The composite z-score was -0.543 (inactive) in test [14] and -0.145 in test [20].

As for `CC(C)NC(=O)[C@@H]1c2ccccc2C(=O)N(Cc2ccccc2)[C@H]1c1ccc(CO)cc1`, the z-score in [1] was 0.831; in test [2], -0.46; in test [3], -0.116; in test [4] it was -1.42; in test [5], -0.238; in test [6], 0.681. Also, the z-score in test [7] was -1.5 (inactive); in [8], 0.00231; in test [9], -0.0636; in test [10], 0.748 (inactive); in test [11] it was -0.043; in test [12], 0.349 (inactive). Moreover, the z-score in [13] was -0.889 (inactive); in test [15], 0.292 (inactive); in test [16] it was -0.714 (inactive); in test [17], 0.0003 (inactive); in test [18], -0.176 (inactive); in test [19], -0.239. Further, the composite z-score was 0.0505 (inactive) in test [14] and -0.0473 in test [20].

For `COc1ccc([Si](C)(C)[C@H]2[C@H](CCn3cc([C@H](O)c4ccccc4)nn3)O[C@@]3(C(=O)N(Cc4cccc(N5CCC5=O)c4)c4ccccc43)[C@@H]2C)cc1`, the z-score in test [1] was 0.692; in test [2], 1.3; in test [3], 1.57; in [4], 0.739; in test [5], -1.32; in test [6], 0.906. In addition, the z-score in [7] is -0.336 (inactive); in [8], -1.15; in test [9] it was -0.948; in test [10], -0.323 (inactive); in test [11] it was 0.429; in [12], -1.53 (inactive). Besides, the z-score in test [13] is -0.85 (inactive); in test [15] it was 1.59 (inactive); in test [16], -0.101 (inactive); in [17], 0.898 (inactive); in test [18], 1.02 (inactive); in [19], 0.388. In addition, the figures for the composite z-score in [14] and in test [20] were -1.21 (inactive) and 0.166, respectively.

Consider `[N-]=[N+]=NCc1ccccc1[C@@H]1OC(c2ccc(OCCCO)cc2)=N[C@]1(Cc1ccccc1)C(=O)N1CCCCC1`, for which the z-score is 0.251 in test [1]; 0.445 in [2]; 0.525 in test [3]; -0.604 in test [4]; -3.3 in [5]; -0.227 in test [6]. Besides, the z-score was 0.467 (inactive) in [7]; -1.23 in test [8]; -0.354 in [9]; 0.583 (inactive) in test [10]; -0.596 in test [11]; -1.11 (inactive) in test [12]. In addition, the z-score was -1.3 (inactive) in test [13]; -0.621 (inactive) in test [15]; 1.48 (inactive) in [16]; 0.775 (inactive) in test [17]; 0.345 (inactive) in test [18]; -0.94 in [19]. The values for the composite z-score in test [14] and in test [20] were 0.678 (inactive) and -0.257, respectively.

Consider `C[C@H]1NC(=O)[C@H](Cc2ccccc2)NC(=O)[C@@]23C(=O)N[C@@H](Cc4ccccc4)C2[C@H](C)[C@@]2(C)O[C@H]2C3/C=C/C/C=C\CNC1=O` (stereo not given in full), for which the z-score in [1] was 1.1; in test [2], 0.827; in test [3] it was 0.514; in test [4], -0.0775; in [5], -1.27; in [6], 0.542. The z-score in [7] was 0.342 (inactive); in [8] it was 0.0827; in test [9], 0.782; in test [10], 0.229 (inactive); in [11], -0.23; in test [12] it was 0.0145 (inactive). Further, the z-score in test [13] is 0.557 (inactive); in test [15], -0.246 (inactive); in test [16], 1.16 (inactive); in [17], 1.32 (inactive); in [18], 0.64 (inactive); in test [19], 1.07. In addition, the composite z-score in [14] is 0.742 (inactive); in test [20], -0.173.

In the case of `COCCOC(=O)N1C(=O)[C@@]2(c3cc(C#CCNC(N)=O)ccc31)[C@H](C(=O)N1CCN(c3ncccn3)CC1)[C@H]1C(=O)O[C@H](c3ccccc3)[C@H](c3ccccc3)N1[C@@H]2c1ccccc1OCCO`, the z-score in test [1] is -0.246; in test [2] it was 1.24; in test [3], -0.539; in [4], -0.648; in test [5], -0.876; in [6] it was -1.43. In addition, the z-score in test [7] is 1.29 (inactive); in test [8], -1.09; in [9] it was -1.04; in [10] it was 1.02 (inactive); in [11] it was 0.841; in test [12], 2.3 (inactive). The z-score was 0.0815 (inactive) in [13]; 0.669 (inactive) in [15]; 3.47 (inactive) in test [16]; 0.559 (inactive) in test [17]; -0.438 (inactive) in test [18]; 0.147 in [19]. Besides, the composite z-score in [14] was 0.373 (inactive); in [20] it was 0.0611.
